Results filed as inconclusive are left out. Values without a mark were called inactive. Calls of active or inactive are those of the source. The call rests on the fitted dose curve; in most records, active means well fitted inhibition curve with a large enough effect; inconclusive means small, poorly fitted or top-dose-only effect; inactive means no such curve, though single readings can be large or run the other way.
On the % scale 0 is the no-effect control and ±100 the full control effect; potency means the concentration at half of the fitted maximal effect.

The target in the assay is Tumor susceptibility gene 101 protein (Homo sapiens) (UniProt Q99816). As to the kind of experiment: qHTS Assay for Iinhibitors of HIV-1 Budding by Blocking the Interaction of PTAP/TSG101: Hit Validation in TR assay. The settings on record: Tsg101 binding domain + Texas Red-labeled PTAP peptide, fluorescence polarization, 20 min; series mostly up to 57.5 µM; activity change, negative = inhibition: at the top concentration. Summed up: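 Fluorescence polarization: Tsg101 binding domain (10 uM final) with Texas Red-labelled PTAP peptide (50 nM final) in HEPES pH 7.5, 0.15 M NaCl, Tween 20, EDTA, TCEP; 20 min binding at room temperature after compound addition.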
Sequence of Tumor susceptibility gene 101 protein (Homo sapiens) (Q99816 whole entry, looked up, the tested form may be a part): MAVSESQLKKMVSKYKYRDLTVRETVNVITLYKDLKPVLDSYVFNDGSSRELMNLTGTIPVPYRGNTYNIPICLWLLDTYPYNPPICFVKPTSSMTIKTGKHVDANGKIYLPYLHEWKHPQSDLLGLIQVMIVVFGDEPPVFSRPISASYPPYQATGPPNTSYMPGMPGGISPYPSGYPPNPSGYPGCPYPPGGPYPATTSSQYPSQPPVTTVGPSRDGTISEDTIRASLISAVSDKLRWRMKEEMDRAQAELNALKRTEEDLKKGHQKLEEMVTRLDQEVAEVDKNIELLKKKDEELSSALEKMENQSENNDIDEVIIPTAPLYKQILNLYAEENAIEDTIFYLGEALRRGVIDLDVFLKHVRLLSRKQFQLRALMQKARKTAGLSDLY
For orientation: Quantitative high-throughput screening tests each substance at several concentrations.
Turning to `O=[N+]([O-])c1cc(Cl)c2cccnc2c1O`, the “activity change, negative = inhibition” value is -23.7%.
Still for that read-out and setting: the result for `CCN(CC)c1ccc2cc(S(=O)(=O)c3ccc(C)cc3)c(=O)oc2c1` reads -30.2%; that for `COc1ccc(CNS(=O)(=O)c2cc3c(cc2Cl)N(C(C)=O)CCO3)cc1`, -7.94%.
Same read-out and setting: the value for `CC1C2C(C)N(C)C(=O)N(C)C2N(C)C(=O)N1C` (centres undefined) was -1.62%; that for `CN1C(=O)c2cccc3c(N)ccc(c23)C1=O` was 2.6%.
The same measure, in the same setting: the result for `CN1CCc2c(sc3c2C(=O)NC(c2ccco2)N3)C1` (centres undefined) reads 27.6%.
For the molecule `Cc1nc(Cl)c2c(n1)NC1=C(O2)C(=O)CCC1`, the “activity change, negative = inhibition” value is 22%.
On the same count and under the same terms, the value for `CCCCOC(=O)c1ccc(NC(=O)/C(C#N)=C/c2ccc(-c3ccccc3)o2)cc1` was -17.3%; that for `Cc1ccc(C2C=C(c3ccccc3)Nc3nc(NS(C)(=O)=O)nn32)cc1` (centres undefined) was -8.43%.
Consider `Cc1ccc[n+](-c2nc([O-])sc2/C=N/Nc2ccc([N+](=O)[O-])cc2)c1`, for which the “activity change, negative = inhibition” value is 11.8%.
Same read-out and setting: the result for `O=C(NCc1ccc(F)cc1)c1cccc2c1C(=O)c1ccc(N3CCC(Cc4ccccc4)CC3)cc1S2(=O)=O` reads 11.5%.
With `CC(C)c1nnc(N2C(=O)C(O)=C(C(=O)c3cccs3)C2c2ccccc2)s1` (centres undefined), the “activity change, negative = inhibition” value was 26.3%.
On the same count and under the same terms, the value for `Nc1ccc2nc3c(=O)[nH]c(=S)[nH]c3nc2c1` was -13%.
Same read-out and setting: the result for `C/C(=N\NC(=O)CC#N)c1cc2ccc(O)cc2oc1=O` reads -3.9%.
For `CCN(CC)c1ccc2c(-c3ccc(S(=O)(=O)O)cc3S(=O)(=O)[O-])c3ccc(=[N+](CC)CC)cc-3oc2c1`, the Potency was 0.13 µM (active).
Regarding `Cc1cc(=O)oc2ccc(OC(=O)CN3C(=O)c4cccc([N+](=O)[O-])c4C3=O)cc12`, the “activity change, negative = inhibition” value was -7.07%.
Regarding `CCOC(=O)c1ccc(NC(=O)CSc2nc(-c3cccs3)cc(C(F)(F)F)c2C#N)cc1`, the “activity change, negative = inhibition” value is -13.1%.
The same measure, in the same setting: the value for `O=C1c2cccc3c(O)ccc(c23)C(=O)N1Cc1ccco1` was -0.957%; that for `COc1cccc(C2C3CN(C)CC=C3C(C#N)=C(N)C2(C#N)C#N)c1OC` (centres undefined) was -12.7%.
On the same count and under the same terms, the value for `CC1C2C(c3ccccc3)N(C)C(=O)N(C)C2N(C)C(=O)N1C` (centres undefined) was -10.7%; that for `Cc1c(C(=O)Nc2cccc(C(F)(F)F)c2)sc2nc3n(c(=O)c12)CCCC3` was -20.7%.
The same measure, in the same setting: the value for `Cc1ccc(NC(=O)/C(C#N)=C(\N)C(Cl)(Cl)Cl)nc1` was 2.42%; that for `CCNc1ccc2noc3c2c1C(=O)c1ccccc1-3` was -63.1%; that for `CNc1ccc2c3c(cccc13)C(=O)N(C)C2=O` was 22.8%.
Turning to `CCCN1CCCc2cc(CN)ccc21`, the “activity change, negative = inhibition” value is -2.1%.
On the same count and under the same terms, the result for `CCN1CC=C2C(C#N)=C(N)C(C#N)(C#N)[C@H](c3cccc(OC)c3OC)[C@H]2C1` reads -12.5%; that for `CN(C)CCNc1ccc2ncn3c4ccc(O)cc4c(=O)c1c23`, -0.118%.
For `Cc1ccccc1N1C(=O)c2cccc3c(N(C)CCO)ccc(c23)C1=O`, the Potency was 32.6 µM (active).
Take `Cc1nc2ccccc2n2c(O)c(CC(=O)O)cc12`: the “activity change, negative = inhibition” value is 17.7%.
Same read-out and setting: the result for `O=C1NC(c2ccco2)Nc2sc3c(c21)CCN(Cc1ccccc1)C3` (centres undefined) reads 14.1%; that for `C=CCn1c(=N)c(S(=O)(=O)c2ccc(C)c(C)c2)cc2c(=O)n3ccccc3nc21`, -10.9%.
The same measure, in the same setting: the result for `Nc1ccc2c3c(cccc13)-c1ccccc1-2` reads -5.02%; that for `Cc1ccc(C)c2nc3sc(C(=O)N4CCCc5ccccc54)c(N)c3cc12`, 27.2%; that for `COc1ccc(/C(O)=C/c2nc3ccccc3n(-c3ccccc3)c2=O)cc1`, -4.86%.
On the same count and under the same terms, the value for `COc1cccc2c1C(=O)c1c(O)c3c(c(O)c1C2=O)CC(O)(C(C)=O)CC3OC1CC(N(C)C)C(O)C(C)O1` (centres undefined) was -14.6%; that for `CC(=O)Nc1ccc2cc3ccc(NC(C)=O)cc3nc2c1` was 23.2%.
`CN1/C(=C\C=C2/C(=O)Oc3ccccc3C2=O)C(C)(C)c2ccccc21`: the “activity change, negative = inhibition” value is 14.8%.
For the molecule `CC1CCN(c2ccc3c(c2)S(=O)(=O)c2ccccc2C3=O)CC1`, the “activity change, negative = inhibition” value is -17.4%.
For the molecule `Nc1cccc(N2C(=O)c3cccc4c(N)ccc(c34)C2=O)c1`, the “activity change, negative = inhibition” value is -15%.

These data come from PubChem BioAssay AID651599 (National Center for Advancing Translational Sciences (NCATS), 2012).
